Test results taken from the supplement of paper PMC11732987, “Enantioselective OTUD7B fragment discovery through chemoproteomics screening and high-throughput optimisation” (Communications Chemistry, 2025).

Experiments:
Test in all cases: log2 ratio of Biotin-Ahx-Ub-VS probe labelling (fragment/DMSO); higher = less target engagement (more negative = stronger competition), active = hit call of the paper (q ≤ 0.05, log2 ratio ≤ -1)
Conditions in all cases: compound concentration: 200 uM; treatment time: 3 h
USP34 = USP34 (UniProt Q70CQ2)
Procedure, shortened: (§1)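 Each value is an average log2 ratio of fragment to vehicle, tested by unpaired t-test. The underlying Spectronaut label-free quantities were global-median-normalised, and only proteins with ≥2 unique peptides were included. Triplicate HEK293T lysate samples (495 µg) were exposed to fragment at 200 µM or vehicle for 3 h, then to Biotin-Ahx-Ub-VS at 0.5 µM final for 1 h, before NeutrAvidin enrichment of labelled DUBs, LysC and trypsin digestion, and diaPASEF LC-MS/MS.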

USP36 = target: T1, USP36 (UniProt Q9P275)
T1 sequence (whole entry): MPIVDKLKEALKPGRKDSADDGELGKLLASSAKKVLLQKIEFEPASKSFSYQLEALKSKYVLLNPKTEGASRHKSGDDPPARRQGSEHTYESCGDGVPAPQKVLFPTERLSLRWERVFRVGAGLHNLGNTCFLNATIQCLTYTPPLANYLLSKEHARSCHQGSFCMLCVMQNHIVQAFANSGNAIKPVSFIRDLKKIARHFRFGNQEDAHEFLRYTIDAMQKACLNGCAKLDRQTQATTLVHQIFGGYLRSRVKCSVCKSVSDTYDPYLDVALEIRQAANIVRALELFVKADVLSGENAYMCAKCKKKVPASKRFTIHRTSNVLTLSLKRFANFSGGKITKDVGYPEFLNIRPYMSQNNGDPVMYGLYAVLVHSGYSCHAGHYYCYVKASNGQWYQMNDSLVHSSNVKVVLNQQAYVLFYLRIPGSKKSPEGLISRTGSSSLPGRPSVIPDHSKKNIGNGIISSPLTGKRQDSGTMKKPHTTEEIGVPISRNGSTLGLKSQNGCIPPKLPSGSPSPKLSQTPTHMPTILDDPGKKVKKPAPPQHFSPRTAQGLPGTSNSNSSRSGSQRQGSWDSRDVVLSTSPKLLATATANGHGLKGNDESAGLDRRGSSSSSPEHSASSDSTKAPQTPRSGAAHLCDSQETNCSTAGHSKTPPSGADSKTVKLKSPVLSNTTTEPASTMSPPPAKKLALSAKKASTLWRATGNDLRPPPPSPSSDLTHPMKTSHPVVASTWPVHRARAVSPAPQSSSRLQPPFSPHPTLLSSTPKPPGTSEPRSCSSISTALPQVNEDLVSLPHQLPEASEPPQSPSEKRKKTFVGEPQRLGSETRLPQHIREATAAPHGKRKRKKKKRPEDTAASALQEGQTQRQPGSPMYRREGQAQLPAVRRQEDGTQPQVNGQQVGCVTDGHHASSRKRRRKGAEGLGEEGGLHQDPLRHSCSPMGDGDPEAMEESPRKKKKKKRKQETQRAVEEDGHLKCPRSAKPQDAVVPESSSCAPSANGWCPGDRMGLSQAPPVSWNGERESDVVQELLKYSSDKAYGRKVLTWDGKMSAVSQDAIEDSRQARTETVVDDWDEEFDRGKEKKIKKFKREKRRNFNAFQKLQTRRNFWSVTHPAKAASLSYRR
Procedure, shortened: as §1

USP38 = target: T2, USP38 (UniProt Q8NB14)
T2 sequence (whole entry): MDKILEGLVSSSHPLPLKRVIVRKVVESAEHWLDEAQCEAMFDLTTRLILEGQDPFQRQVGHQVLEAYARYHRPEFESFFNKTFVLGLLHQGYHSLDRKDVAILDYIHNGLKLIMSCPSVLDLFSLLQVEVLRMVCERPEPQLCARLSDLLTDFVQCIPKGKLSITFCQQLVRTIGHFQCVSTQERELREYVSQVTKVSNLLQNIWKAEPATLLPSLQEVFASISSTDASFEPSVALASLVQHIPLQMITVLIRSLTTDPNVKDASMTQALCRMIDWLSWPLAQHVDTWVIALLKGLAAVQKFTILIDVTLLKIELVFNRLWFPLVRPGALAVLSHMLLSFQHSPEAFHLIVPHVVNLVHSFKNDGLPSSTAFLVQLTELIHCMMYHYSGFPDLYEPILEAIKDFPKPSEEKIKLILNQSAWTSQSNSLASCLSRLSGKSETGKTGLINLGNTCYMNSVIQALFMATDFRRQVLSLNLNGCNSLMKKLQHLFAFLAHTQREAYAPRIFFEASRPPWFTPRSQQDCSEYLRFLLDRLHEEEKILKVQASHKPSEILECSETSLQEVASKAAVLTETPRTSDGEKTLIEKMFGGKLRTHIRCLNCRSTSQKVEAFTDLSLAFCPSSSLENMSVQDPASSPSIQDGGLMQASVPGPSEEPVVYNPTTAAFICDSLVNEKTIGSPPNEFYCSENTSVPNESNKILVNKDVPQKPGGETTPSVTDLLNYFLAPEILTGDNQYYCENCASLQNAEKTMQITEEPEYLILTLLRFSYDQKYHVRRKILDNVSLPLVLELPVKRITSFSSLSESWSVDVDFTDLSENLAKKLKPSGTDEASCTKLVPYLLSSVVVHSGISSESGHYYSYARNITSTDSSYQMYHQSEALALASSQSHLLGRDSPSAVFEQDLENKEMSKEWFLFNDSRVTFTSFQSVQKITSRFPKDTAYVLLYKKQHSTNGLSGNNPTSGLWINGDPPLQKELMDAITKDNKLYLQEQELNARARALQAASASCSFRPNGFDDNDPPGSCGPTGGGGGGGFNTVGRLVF
Procedure, shortened: as §1

USP39 = target: T3, USP39 (UniProt Q53GS9)
T3 sequence (whole entry): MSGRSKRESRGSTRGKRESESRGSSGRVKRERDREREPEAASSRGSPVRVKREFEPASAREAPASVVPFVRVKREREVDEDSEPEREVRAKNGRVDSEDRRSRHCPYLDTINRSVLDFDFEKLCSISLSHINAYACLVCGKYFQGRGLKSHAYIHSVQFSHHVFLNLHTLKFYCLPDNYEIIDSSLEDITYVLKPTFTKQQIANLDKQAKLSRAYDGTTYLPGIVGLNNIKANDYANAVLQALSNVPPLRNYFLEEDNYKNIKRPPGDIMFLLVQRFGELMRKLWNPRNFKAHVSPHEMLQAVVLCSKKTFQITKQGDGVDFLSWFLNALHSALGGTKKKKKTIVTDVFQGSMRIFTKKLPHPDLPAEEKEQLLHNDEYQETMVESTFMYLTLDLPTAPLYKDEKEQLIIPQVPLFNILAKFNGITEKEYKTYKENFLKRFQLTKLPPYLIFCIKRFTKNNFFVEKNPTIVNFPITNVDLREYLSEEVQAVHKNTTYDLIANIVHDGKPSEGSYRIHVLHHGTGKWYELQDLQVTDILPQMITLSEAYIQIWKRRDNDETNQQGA
Procedure, shortened: as §1

USP4 = target: T4, USP4 (UniProt Q13107)
T4 sequence (whole entry): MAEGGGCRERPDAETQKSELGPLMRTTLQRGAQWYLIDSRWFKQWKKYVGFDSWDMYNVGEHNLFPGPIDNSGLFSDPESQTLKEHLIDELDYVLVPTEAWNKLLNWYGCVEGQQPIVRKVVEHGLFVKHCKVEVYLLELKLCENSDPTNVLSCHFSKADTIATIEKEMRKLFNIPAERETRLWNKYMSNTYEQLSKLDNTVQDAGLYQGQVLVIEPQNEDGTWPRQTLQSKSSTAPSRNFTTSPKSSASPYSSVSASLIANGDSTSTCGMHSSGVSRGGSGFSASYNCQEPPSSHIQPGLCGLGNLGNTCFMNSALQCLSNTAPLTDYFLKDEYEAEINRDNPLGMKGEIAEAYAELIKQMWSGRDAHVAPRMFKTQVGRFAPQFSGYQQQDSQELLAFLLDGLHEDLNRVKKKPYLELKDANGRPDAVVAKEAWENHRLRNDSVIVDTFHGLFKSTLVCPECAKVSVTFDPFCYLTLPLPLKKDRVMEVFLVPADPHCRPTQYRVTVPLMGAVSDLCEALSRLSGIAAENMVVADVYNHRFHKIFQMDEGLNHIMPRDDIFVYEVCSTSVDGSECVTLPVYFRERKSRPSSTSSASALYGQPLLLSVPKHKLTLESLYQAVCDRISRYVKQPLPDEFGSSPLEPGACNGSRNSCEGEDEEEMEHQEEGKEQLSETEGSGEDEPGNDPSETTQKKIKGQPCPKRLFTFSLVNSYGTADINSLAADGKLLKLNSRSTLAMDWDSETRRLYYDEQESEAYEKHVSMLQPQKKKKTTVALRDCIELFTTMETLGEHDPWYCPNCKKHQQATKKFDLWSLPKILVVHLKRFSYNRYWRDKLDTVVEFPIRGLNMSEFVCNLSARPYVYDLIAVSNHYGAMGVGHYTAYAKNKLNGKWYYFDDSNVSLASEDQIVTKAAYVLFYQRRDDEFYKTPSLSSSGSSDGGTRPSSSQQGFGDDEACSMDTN
Procedure, shortened: as §1

Measured: log2 ratio of Biotin-Ahx-Ub-VS probe labelling

Sequence of USP34 (Q70CQ2 whole entry, the tested form may be a part): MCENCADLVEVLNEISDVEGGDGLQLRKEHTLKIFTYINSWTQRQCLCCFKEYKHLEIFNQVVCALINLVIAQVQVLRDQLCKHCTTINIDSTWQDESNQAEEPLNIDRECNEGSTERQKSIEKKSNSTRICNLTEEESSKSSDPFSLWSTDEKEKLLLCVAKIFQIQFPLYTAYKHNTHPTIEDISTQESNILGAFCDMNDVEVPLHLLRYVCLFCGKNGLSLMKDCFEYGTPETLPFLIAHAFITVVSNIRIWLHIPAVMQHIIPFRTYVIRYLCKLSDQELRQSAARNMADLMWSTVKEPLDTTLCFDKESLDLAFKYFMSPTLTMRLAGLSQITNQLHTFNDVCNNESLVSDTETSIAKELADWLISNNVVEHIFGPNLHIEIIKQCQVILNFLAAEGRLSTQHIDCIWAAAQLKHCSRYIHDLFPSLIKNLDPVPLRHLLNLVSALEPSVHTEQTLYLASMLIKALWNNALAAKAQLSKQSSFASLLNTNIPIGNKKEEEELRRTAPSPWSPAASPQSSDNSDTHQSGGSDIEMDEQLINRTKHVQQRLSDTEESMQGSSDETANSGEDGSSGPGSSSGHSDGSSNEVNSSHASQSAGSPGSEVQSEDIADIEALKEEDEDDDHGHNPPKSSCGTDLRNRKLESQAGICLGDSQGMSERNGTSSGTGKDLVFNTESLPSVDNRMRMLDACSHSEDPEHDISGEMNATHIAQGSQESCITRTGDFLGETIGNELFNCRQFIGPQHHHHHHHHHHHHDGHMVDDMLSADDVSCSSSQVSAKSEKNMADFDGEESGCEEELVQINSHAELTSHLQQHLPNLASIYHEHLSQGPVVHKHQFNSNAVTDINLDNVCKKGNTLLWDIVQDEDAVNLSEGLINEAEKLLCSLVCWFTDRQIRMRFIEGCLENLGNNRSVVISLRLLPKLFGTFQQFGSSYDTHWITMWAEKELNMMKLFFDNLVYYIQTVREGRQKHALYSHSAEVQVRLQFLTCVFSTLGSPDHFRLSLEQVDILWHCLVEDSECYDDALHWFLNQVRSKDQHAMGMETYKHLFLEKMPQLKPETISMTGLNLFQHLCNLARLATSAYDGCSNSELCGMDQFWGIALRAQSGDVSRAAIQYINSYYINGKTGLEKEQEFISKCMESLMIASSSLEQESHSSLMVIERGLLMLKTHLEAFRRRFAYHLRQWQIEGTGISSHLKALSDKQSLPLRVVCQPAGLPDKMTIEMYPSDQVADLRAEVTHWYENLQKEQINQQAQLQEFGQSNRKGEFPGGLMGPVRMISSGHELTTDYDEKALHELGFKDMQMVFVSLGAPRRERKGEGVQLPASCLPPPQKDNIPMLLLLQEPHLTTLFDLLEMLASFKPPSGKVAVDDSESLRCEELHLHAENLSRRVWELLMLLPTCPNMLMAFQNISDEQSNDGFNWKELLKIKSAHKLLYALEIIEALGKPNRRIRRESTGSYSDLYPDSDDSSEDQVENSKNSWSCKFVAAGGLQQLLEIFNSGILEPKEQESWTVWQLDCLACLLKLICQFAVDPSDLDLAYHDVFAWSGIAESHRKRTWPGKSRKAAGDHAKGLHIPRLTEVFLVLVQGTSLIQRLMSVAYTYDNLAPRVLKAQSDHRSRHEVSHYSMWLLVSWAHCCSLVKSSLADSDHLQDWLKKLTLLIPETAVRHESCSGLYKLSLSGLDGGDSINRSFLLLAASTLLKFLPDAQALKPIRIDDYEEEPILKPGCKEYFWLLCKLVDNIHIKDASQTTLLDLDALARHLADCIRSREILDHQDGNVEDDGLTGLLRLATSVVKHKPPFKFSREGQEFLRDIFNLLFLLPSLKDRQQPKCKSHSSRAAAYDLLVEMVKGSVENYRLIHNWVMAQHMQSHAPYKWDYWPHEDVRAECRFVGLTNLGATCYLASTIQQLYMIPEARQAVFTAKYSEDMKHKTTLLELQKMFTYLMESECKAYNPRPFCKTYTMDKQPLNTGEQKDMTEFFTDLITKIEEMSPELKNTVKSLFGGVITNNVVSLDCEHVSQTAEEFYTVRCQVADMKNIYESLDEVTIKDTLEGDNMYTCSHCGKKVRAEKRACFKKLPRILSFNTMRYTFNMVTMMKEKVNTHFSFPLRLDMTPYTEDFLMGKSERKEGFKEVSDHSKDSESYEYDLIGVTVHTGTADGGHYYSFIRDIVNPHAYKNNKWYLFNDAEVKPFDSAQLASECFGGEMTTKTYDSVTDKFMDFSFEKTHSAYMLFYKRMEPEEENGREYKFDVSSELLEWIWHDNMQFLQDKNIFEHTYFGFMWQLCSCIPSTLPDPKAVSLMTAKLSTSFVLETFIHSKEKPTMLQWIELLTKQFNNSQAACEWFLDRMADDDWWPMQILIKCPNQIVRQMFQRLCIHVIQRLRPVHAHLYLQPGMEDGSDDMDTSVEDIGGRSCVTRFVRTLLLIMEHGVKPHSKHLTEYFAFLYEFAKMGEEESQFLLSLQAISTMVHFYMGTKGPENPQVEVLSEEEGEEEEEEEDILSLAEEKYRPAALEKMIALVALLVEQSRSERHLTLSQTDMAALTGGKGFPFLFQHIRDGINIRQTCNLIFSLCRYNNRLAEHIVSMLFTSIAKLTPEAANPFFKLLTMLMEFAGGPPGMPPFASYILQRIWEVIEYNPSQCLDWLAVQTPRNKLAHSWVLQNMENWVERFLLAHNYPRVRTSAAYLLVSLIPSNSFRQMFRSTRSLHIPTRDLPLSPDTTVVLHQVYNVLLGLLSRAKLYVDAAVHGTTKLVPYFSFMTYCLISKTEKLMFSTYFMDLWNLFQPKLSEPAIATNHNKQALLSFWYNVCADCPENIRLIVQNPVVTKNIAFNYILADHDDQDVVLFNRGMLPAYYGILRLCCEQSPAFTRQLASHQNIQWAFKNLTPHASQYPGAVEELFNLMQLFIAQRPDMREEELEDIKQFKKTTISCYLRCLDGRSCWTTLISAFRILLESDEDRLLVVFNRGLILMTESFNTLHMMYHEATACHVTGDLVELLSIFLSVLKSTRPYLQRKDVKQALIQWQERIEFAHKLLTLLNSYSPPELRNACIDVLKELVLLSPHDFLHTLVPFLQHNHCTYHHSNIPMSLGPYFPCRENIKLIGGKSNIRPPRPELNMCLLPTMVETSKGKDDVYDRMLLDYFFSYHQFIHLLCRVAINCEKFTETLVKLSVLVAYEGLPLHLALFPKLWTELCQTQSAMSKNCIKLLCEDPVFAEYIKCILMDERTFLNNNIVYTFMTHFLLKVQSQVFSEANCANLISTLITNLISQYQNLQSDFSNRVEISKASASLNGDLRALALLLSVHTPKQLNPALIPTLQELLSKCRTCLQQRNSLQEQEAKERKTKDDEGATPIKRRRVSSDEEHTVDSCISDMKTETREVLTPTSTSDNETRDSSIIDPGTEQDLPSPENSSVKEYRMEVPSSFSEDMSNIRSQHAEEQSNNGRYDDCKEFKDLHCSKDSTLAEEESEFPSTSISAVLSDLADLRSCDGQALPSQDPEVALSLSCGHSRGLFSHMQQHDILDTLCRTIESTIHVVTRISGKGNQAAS

CN1C(=O)c2ccc(NC(=O)CCl)cc2C1=O
inactive: USP34 -0.233 | USP36 0.0568 | USP38 -0.169 | USP39 0.16 | USP4 -0.181
